# Rows were chosen to be rich in hits. Some 5.2% of all compounds tested hit in one or more screens of this group.
# IDH1 R132H inh: human IDH1 R132H inhibition. O75874. IDH1-R132H enzyme, NADPH consumption, diaphorase/resazurin fluorescence. Potency, µM (top dose mostly 76.6 µM), without a hit: at the top dose activity change, negative = inhibition, hits mostly inhibitors. 390,000 tested, 0.093% active; further: nearly all actives have a fitted effect of over 65% in size
#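 IDH1-R132H (0.5 ug/mL dispensed) in pH 7.5 Tris buffer was preincubated 30 min with compound, then given a substrate mix of 0.016 mM NADPH and 2 mM alpha-KG for 80 min at room temperature; remaining NADPH was read by diaphorase/resazurin fluorescence.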
# PLK1 PBD block: blocks phosphopeptide binding to human PLK1 polo-box domain; 360,000 tested, 2.8% active; Plk1 PBD binding of FITC phosphopeptide, fluorescence polarization; P53350; Potency, µM, for inactives: max response, negative = inhibition, usual class: inhibitors; further: series mostly up to about 57 µM; nearly all actives have a fitted effect of over 65% in size
# Target sequence (P53350 whole entry, looked up, the tested form may be a part): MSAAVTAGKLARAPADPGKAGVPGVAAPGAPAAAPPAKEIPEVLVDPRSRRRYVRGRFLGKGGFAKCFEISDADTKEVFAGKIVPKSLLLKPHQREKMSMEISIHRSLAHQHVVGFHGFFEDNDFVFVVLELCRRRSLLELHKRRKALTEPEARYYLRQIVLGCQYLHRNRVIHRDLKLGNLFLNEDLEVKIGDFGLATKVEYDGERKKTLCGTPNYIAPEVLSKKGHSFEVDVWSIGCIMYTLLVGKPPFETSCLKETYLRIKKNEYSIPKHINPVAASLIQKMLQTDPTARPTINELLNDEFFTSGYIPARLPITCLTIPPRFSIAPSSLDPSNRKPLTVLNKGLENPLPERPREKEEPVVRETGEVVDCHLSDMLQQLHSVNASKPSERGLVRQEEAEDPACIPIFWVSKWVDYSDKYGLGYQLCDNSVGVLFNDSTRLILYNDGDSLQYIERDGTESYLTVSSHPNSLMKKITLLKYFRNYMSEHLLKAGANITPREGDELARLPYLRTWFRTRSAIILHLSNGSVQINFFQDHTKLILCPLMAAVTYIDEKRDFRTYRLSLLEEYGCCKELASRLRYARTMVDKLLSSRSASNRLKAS
# TrxR1 substrate: is turned over as a substrate by rat TrxR1; O89049; purified TrxR1 substrate turnover, NADPH consumption readout; Potency, µM (titrated, usually from 114 µM), for inactives: at the highest dose activity change, negative = substrate turnover; 390,000 tested, 0.01% active; AID 588456; further: nearly all actives have a fitted effect of over 50% in size
#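 Rat TrxR1, dispensed at 90 nM, was prereduced with 400 uM NADPH (final) for 5 min at ~22 deg C, then incubated with compound 15 min before 400 uM selenite. A first-read NADPH fluorescence drop versus no-compound background flagged substrates.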
# rTrxR1 inhibitor: blocks rat thioredoxin reductase 1; 390,000 tested, 1% active; Potency, µM (titrated, usually from 114 µM), inactives show at the top dose activity change, negative = inhibition, actives largely listed as inhibitors; recombinant rTrxR1, NADPH fluorescence consumption, selenite substrate; O89049; further: nearly all actives have a fitted effect of over 65% in size
#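 Rat TrxR1 (90 nM in the dispensed reagent) was pre-reduced with 400 uM NADPH for 5 min at room temperature, then incubated with compound for 15 min. After 400 uM selenite was added, NADPH fluorescence (Ex 340/Em 450 nm) was followed for 8 min.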
# Sfp PPTase inh: inhibitors of Bacillus subtilis Sfp phosphopantetheinyl transferase. 310,000 tested, 3.5% active. Potency, µM, for the others: largest response in the series, negative = inhibition, hits mostly inhibitors. AID 1490. Biochemical Sfp PPTase activity, qHTS;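 further: the enzyme is Sfp with the accession as filed and its product quenches rhodamine fluorescence; 0% = enzyme reaction without inhibitor and -100% = no enzyme wells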
#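 Fluorescence-quenching assay with 15 nM Sfp, 5 uM rhodamine-CoA and 12.5 uM BHQ-2-labelled ybbR peptide in pH 7.6 Hepes/MgCl2 buffer. Enzyme was pre-incubated with compound for 15 min at room temperature. Rate was taken from the 30-min fluorescence change (525/598 nm).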
# VDR inhibitor: blocks the human vitamin D receptor | VDR-SRC2-3 peptide fluorescence polarization, 2 h | Potency, µM, for the others: max response, negative = inhibition, most hits filed as inhibitors | 400,000 tested, 0.93% active | P11473
#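 The screen uses fluorescence polarization to detect compounds that interfere with recruitment of the SRC2-3 coactivator peptide to VDR; plates are read after 2 h at room temperature.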
# Active calls of the source: *; i = inactive; ? = inconclusive; . = no result given; [ ] = dose if it differs, or a comment. The call rests on the fitted dose curve; in most records, active means well fitted curve in the direction sought with a large enough effect; inconclusive means small, poorly fitted or top-dose-only effect, or another doubt; inactive means no such curve, though single readings can be large; an effect the other way counts as inactive or inconclusive. Unless noted, on the % scale 0 is the no-effect control and ±100 the full control effect; potency means the concentration at half of the fitted maximal effect.
SMILES,IDH1 R132H inh,PLK1 PBD block,TrxR1 substrate,rTrxR1 inhibitor,Sfp PPTase inh,VDR inhibitor
O=C(O)c1ccc(N2C(=O)CC(SC(=NCc3ccc4c(c3)OCO4)Nc3ccccc3)C2=O)cc1 (stereo not drawn),-1.6%,53.2µM*,-1.2%,14.2%,6.3%,-19.3%
COc1cc2cc(C)c(Br)c(OC)c2cc1OC,6.3%,-1.1%,7.9%[57.1 µM],-5.8%[11.4 µM],.,-9.4%
Cc1cc(C=C(C#N)C#N)c(C)n1-c1ccccc1,-0.1%,1.0%,-0.4%,1.6%,2.0%,-1.4%
O=C1Cc2ccccc2Sc2cc(OCCCN3CCCCC3)ccc21,8.9%,-7.9%,-4.2%,2.7%,-3.7%,-0.5%
CCc1ccccc1NC1=NCC(=O)N1Cc1ccc(OC)cc1,-2.0%,-12.7%,2.5%,3.0%,10.4%,-11.1%
COC(=O)Cn1c(C(=O)N2CCCC2)cc2c1C[C@H]1CN(C(=O)c3ccccc3)[C@@](Cc3ccccc3)(C(=O)OC)[C@@H]21,.,.,.,.,25.3%,.
O=C(COC(=O)CSc1ccc([N+](=O)[O-])cc1)NCCCc1ccccc1,2.3%,8.44µM*,-1.6%,-4.6%,-2.0%,70.8µM*
O=C(NC(=S)Nn1cnnc1)c1ccccc1,-9.0%,?,8.7%,-11.5%,.,-14.8%
COc1cc(CNC2CCCC2)cc(Cl)c1OCc1ccccc1Cl,-2.0%,-1.9%,-5.0%,89.1µM*,-9.6%,-0.8%
Cc1c(C(=O)OCCOC(C)C)[nH]c2c1C(=O)CC(c1ccco1)C2 (stereo not drawn),-9.4%,-21.9%,2.0%[57.1 µM],-4.8%[57.1 µM],?,-4.1%
O=C1c2ccccc2-c2onc3c(N4CCN(CCO)CC4)cc(N4CCN(C(=O)c5ccco5)CC4)c1c23,8.8%,36.9%,0.8%,?,5.01µM*,-0.7%
COc1ccc(C(=O)N=c2nc(-c3ccccc3)n(-c3ccccc3)s2)cc1,.,.,8.3%[0.0914 µM],9.8%,.,-12.6%
CCn1c(/C=C/c2ccccc2F)nc2ccccc2c1=O,21.7%,-4.0%,-7.8%,6.1%[57.1 µM],0.4%,-7.8%
CCN(Cc1ccncc1)Cc1c(O)ccc2cc(Br)ccc12,6.4%,10.6µM*,8.6%[57.1 µM],7.94µM*,44.7µM*,-15.9%
N[C@H](CO)C(=O)O,.,.,11.9%[57.1 µM],23.0%[57.1 µM],-3.6%,-0.6%
COc1ccc(CNc2cc(-c3cccnc3)ncn2)c(OC)c1,.,.,.,.,30.7%,31.6µM*
O=C(Nc1ccc(F)c(Cl)c1)Nc1ccc(Cl)cn1,6.8%,15µM*,-2.7%,31.0%,7.6%,?
CCc1ccc(NC(=O)C(C)n2nnc3sc(-c4ccccc4)cc3c2=O)cc1 (stereo not drawn),.,.,-11.8%,-25.6%,.,-23.6%
Cc1cc(-c2csc(N)n2)c(C)n1C,6.6%,-29.1%,-3.1%,?,20µM*,8.0%
O=C(O)/C(=C\c1cn(-c2ccccc2)nc1-c1cccnc1)NC(=O)c1ccccc1,10.8%,5.7%,3.1%,9.1%,26.0%,0.1%
COc1ccc(CN2CCNC(=O)C2CC(=O)NC2CCCC2)c(C)c1C (stereo not drawn),-6.0%,9.47µM*,-1.6%,-15.7%,-4.5%,?
CC12C(=O)N(c3ccccn3)C(=O)C1C1C=CC2C1 (stereo not drawn),-0.3%,29.9µM*,14.3%[57.1 µM],24.0%[57.1 µM],5.7%,?
CCc1nnc(SCc2nc(-c3ccc(OC)c(OC)c3)oc2C)c2cc3sc(C)cc3n12,-19.5%,.,-3.3%,4.4%,.,4.6%
CCOC(=O)c1cc(C#N)c(SC)nc1C,4.0%,-7.2%,6.4%[2.29 µM],8.9%[57.1 µM],17.3%,8.3%
O=C(CSc1nnc2c(n1)[nH]c1ccccc12)NCc1ccco1,2.5%,29.9µM*,0.2%,-15.5%,39.8µM*,-3.5%
SMILES,IDH1 R132H inh,PLK1 PBD block,TrxR1 substrate,rTrxR1 inhibitor,Sfp PPTase inh,VDR inhibitor
COCCN=C1Sc2nc3cc(C)c(C)cc3cc2CN1Cc1cccs1,4.1%,-2.1%,3.6%,1.7%,?,8.4%
CC1(C)Cc2c(sc(NC(=O)C(=O)N3CCCC3)c2C(N)=O)CO1,-7.3%,23.8µM*,-1.4%,12.1%,-28.8%,-12.7%
O=C(Cc1cccc2ccccc12)NC(NC(=S)Nc1ccccc1Cl)C(Cl)(Cl)Cl (stereo not drawn),8.1%,23.8µM*,-5.8%,-31.1%,4.9%,?
O=C(NCc1ccco1)c1ccc2c(c1)N(Cc1ccc(F)cc1)C(=O)c1ccccc1S2=O (stereo not drawn),-6.6%,.,-3.7%,28.3%,.,-9.9%
Cc1cccc(NC(=O)C2C(c3ccccc3)C2(Cl)Cl)c1 (stereo not drawn),0.0%,-0.1%,-2.8%,18.4%,6.6%,9.5%
C=C(C)C(=O)Oc1ccc(N=Nc2ccc(C)cc2)ccc1=O,4.4%,21.2µM*,2.3%[57.1 µM],-54.5%,.,?
CCCn1c2ccccc2c2cnn(CC(=O)NC3CCCC(C)C3C)c(=O)c21 (stereo not drawn),3.0%,-3.7%,7.9%,22.6%,10.2%,15.4%
Cc1ccc(CNC(=O)CC(C)S(=O)(=O)c2ccc3c(c2)NC(=O)CS3)o1 (stereo not drawn),1.4%,?,2.7%,15.8µM*,25.1µM*,-2.0%
Oc1ccc2c(c1)C1CCCC1(N1CCOCC1)O2 (stereo not drawn),3.0%,1.4%,10.6%,?,50.1µM*,-12.7%
Cc1ccc(C(=O)N2CC(=O)Nc3ccc(F)cc3C2c2ccccc2)cc1 (stereo not drawn),-1.4%,-1.5%,-7.5%,-8.7%[57.1 µM],5.2%,-0.9%
O=C(N/N=C/c1cccnc1)c1ccc(O)cc1,-0.2%,-9.5%,-14.3%,-18.7%,8.8%,3.1%
CCOC(=O)CNC(=O)O[C@H]1C(=O)c2cc(OC)ccc2O[C@@H]1c1ccc(OC)c(Br)c1,.,.,.,.,17.8%,2.0%
CCSc1ccc(-c2ccco2)nn1,-3.5%,-9.1%,13.3%[57.1 µM],?,14.1µM*,-12.1%
Cc1occc1-c1nnc(SCC(=O)N2CCOCC2)n1Cc1ccco1,3.7%,-5.4%,0.6%,-1.1%,89.1µM*,-2.9%
CC1(C(=O)NS(=O)(=O)c2ccccc2Cl)CCN1C(=O)COc1ccc(Cl)cc1 (stereo not drawn),.,-6.9%,.,.,.,.
O=c1c2cc([N+](=O)[O-])ccc2sn1-c1ccccc1,1.0%,2.67µM*,.,.,.,.
CCCNC(=O)N1N=C(c2ccc(N)cc2)c2cc3c(cc2C1C)OCO3 (stereo not drawn),.,.,.,.,-15.0%,-21.0%
CC(=O)c1ccc(OCc2cn(CC(=O)c3ccc(O)cc3)nn2)c(C)c1,-2.9%,-5.9%,.,.,.,.
O=C1c2ccccc2C(=O)N1CCSc1n[nH]c(=S)s1,3.6%,-13.7%,0.1%,-15.5%,50.1µM*,?
CN(C)S(=O)(=O)c1ccc(NC(=S)NC(=O)c2cccs2)cc1,0.0%,0.0%,-4.7%[57.1 µM],?,31.6µM*,-12.7%
COC(=O)Cc1c(C)c2ccc3c(c2oc1=O)CN(Cc1ccc(C)cc1)CO3,13.7%,.,i,35.5µM*,.,6.1%

# Assay outcomes: PubChem, National Center for Advancing Translational Sciences (NCATS)
